The source of these data is PubChem BioAssay (NCI).

Values joined by “and” are separate entries in the source; they are usually repeats but may differ in a detail not shown here. Equal entries are not always repeated. Compounds without any hit were thinned out: in the full panel of roughly 79,000, 15% have a hit. Unmarked numbers belong to inactive results. Active and inactive are the calls of the source. Rule as the data show it: active = growth inhibition above about 70%; inactive = the rest.

A short description of test [1]: NCI Yeast Anticancer Drug Screen. Data for the rad50 strain (AID 155).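 Also: 0% = growth of vehicle-only cultures of the same strain.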 The note with it: S. cerevisiae rad50 strain growth inhibition, active compounds read high; at 50.0 µM unless noted. Put shortly:
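Genetically altered yeast (DNA repair pathway); compound treatment; growth inhibition vs vehicle ctrl.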

The nature of test [2]: NCI Yeast Anticancer Drug Screen. Data for the mec2-1 strain (AID 157). The note with it: S. cerevisiae mec2-1 strain, active compounds read high; at 50.0 µM unless noted. Put shortly: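 Mutant yeast (mec2-1) grown with compound; growth inhibition relative to vehicle control reported.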
Test [3] is described as follows: NCI Yeast Anticancer Drug Screen. Data for the sgs1 mgt1 strain (AID 161).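 Also: 0% = growth of cultures given vehicle only.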 The conditions noted are these: S. cerevisiae sgs1 mgt1 strain, active compounds read high; at 50.0 µM unless noted. Put shortly: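 Percent growth inhibition was derived by comparing compound-exposed mutant yeast with vehicle-exposed cultures. The strain carries alterations in DNA damage repair.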

Test [4] can be described thus: NCI Yeast Anticancer Drug Screen. Data for the cln2 rad14 strain (AID 165).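 Also: 0% = growth equal to vehicle treated cultures.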 The note with it: S. cerevisiae cln2 rad14 strain, active compounds read high; at 50.0 µM unless noted. Put shortly:
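Readout is yeast growth inhibition versus vehicle-treated controls, using a strain with cln2 and rad14 alterations exposed to compound.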

A short description of test [5]: NCI Yeast Anticancer Drug Screen. Data for the bub3 strain (AID 167). The note with it: S. cerevisiae bub3 mutant strain, active compounds read high; at 50.0 µM unless noted. Put shortly: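 Yeast carrying a defined mutation is treated with each compound, and growth is compared with that of vehicle-exposed cells to give inhibition.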
The nature of test [6]: NCI Yeast Anticancer Drug Screen. Data for the mlh1 rad18 strain (AID 175). The note with it: S. cerevisiae mlh1 rad18 strain growth inhibition, active compounds read high; at 50.0 µM unless noted. Put shortly:
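Genetically defined yeast (DNA repair-deficient) exposed to compounds; growth inhibition determined relative to vehicle.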

In the case of `CCOC(=O)C(C)N1C(=O)c2ccccc2C1=O` (centres undefined), the growth inhibition is 6.4% in test [1]; -20.4% in test [2]; -22% in test [3]; 13.3% in test [4]; 21.4% in test [5]; 0.55% in test [6].

Consider `C/C(=N\Nc1nc2ccccc2s1)c1ccc2c(c1)Sc1ccccc1O2`, for which the growth inhibition in test [1] was 42.9%; in test [2], 7.7%; in test [3], 11.9%; in test [4], 21.8%; in test [5], -1.8%; in test [6], 15.9%.

Consider `Clc1ccccc1C1SCc2nc3ccccc3n21` (centres undefined), for which the growth inhibition in test [1] was 10.8%; in test [2] it was -7.85%; in test [3], 53.2%; in test [4], 18.9%; in test [5], 26.4%; in test [6] it was 22.6%.

Consider `O=C(c1ccc(-c2ccccc2)cc1)c1ncc(-c2ccc(-c3ccccc3)cc2)[nH]1`, for which the growth inhibition in test [1] is 15.5%; in test [2] it was 10.7%; in test [3] it was 17.1%; in test [4], -4%; in test [5], 19.1%; in test [6], 21.3%.

Turning to `O=P(CSCCO)(c1ccccc1)c1ccccc1`, the growth inhibition in test [1] was -23.6%; in test [2] it was -21.9%; in test [3] it was -13.4%; in test [4] it was -6.3%; in test [5] it was -11.9%; in test [6], -36.7%.

Regarding `CCC1=C(c2ccc(OC)cc2)CC[C@@]2(CCNC2=O)[C@@H]1C`, the growth inhibition in test [1] was 4.8%; in test [2] it was -0.2%; in test [3], -5.45%; in test [4], 14.3%; in test [5], 3.8%; in test [6] it was 8.8%.

As for `CC1(C)OC1CS(=O)c1ccccc1` (centres undefined), the growth inhibition in test [1] was -6.1%; in test [2] it was -5.4%; in test [3] it was -14.5%; in test [4], -17.4%; in test [5] it was 5.5%; in test [6], -42.8%.

`Cc1nccn1C(/C(=N/O)c1ccccc1)c1ccccc1` (centres undefined): the growth inhibition in test [1] was -0.55%; in test [2], 10.4%; in test [3], -0.5%; in test [4], 13.7%; in test [5] it was 10.8%; in test [6] it was 3.2%.

On to `O=C1c2c(O)ccc(O)c2C(=O)c2c(NCCNCCO)ccc(NCCNCCO)c21`, for which the growth inhibition was 61.9% and 31.9% in test [1]; 21.6% and -16.4% in test [2]; 54.2% and -52% in test [3]; -41.9% and -21.4% in test [4]; 9.5% and -63.3% in test [5]; 41% and -16.6% in test [6].

In the case of `COc1ccccc1N=C(N)N/N=C/c1c[nH]c2ccccc12`, the growth inhibition is 0.25% in test [1]; -8.85% in test [2]; -9.6% in test [3]; 17% in test [4]; 1.45% in test [5]; 15.2% in test [6].

As to `O=S(=O)(O)C(I)S(=O)(=O)O`, the growth inhibition is -19.1% in test [1]; -2.65% in test [2]; -19.4% in test [3]; -18.2% in test [4]; -10.8% in test [5]; -20% in test [6].

On to `NC(=O)NN(Cc1ccc2c(c1)OCO2)N=O`, for which the growth inhibition in test [1] is -7.25%; in test [2] it was -6%; in test [3], -5.55%; in test [4] it was -16.6%; in test [5], 16.2%; in test [6] it was 1.9%.

On to `Cc1ccc(N[P+](c2ccccc2)(c2ccccc2)c2ccccc2)cc1.[Cl][Fe]([Cl])([Cl])[Cl]`, for which the growth inhibition in test [1] was 44.1%; in test [2], 3%; in test [3], 22.9%; in test [4], -8.4%; in test [5], 11.7%; in test [6], 12.6%.

For the compound `O=C(Nc1ccc(Br)cc1)C(Br)C(Br)c1ccccc1` (centres undefined), the growth inhibition in test [1] was 98% (active); in test [2], 97.7% (active); in test [3], 98.6% (active); in test [4], 96.7% (active); in test [5], 97.8% (active); in test [6], 97.9% (active).

As to `CN(C)c1ccc(/[N+]([O-])=N/N2C(=O)c3ccccc3C2=O)cc1`, the growth inhibition in test [1] was -25.1%; in test [2], -24.4%; in test [3], -20.9%; in test [4] it was -52%; in test [5] it was -22.9%; in test [6], -25.5%.

In the case of `CCCCN(CCCC)CC(C(=O)Nc1ccc([N+](=O)[O-])cc1[N+](=O)[O-])/C(C)=N\NC(=O)c1ccncc1` (centres undefined), the growth inhibition was 22.7% in test [1]; -3.65% in test [2]; 11.8% in test [3]; -65.1% in test [4]; 2.55% in test [5]; 18.1% in test [6].

With `C1C2OC2CC2OC12` (centres undefined), the growth inhibition is -13.4% in test [1]; -9.35% in test [2]; -1.2% in test [3]; 55.8% in test [4]; -1.05% in test [5]; -4.25% in test [6].

Consider `CCOC(=O)Cc1ccc2ccccc2c1`, for which the growth inhibition in test [1] was 7.3%; in test [2], -24.1%; in test [3], -1.95%; in test [4], 1.2%; in test [5] it was 8.05%; in test [6], 7.5%.

Turning to `COCCN=Cc1ccc(N(C)C)cc1`, the growth inhibition is 4.35% in test [1]; -4.8% in test [2]; -3.05% in test [3]; -26.4% in test [4]; 7.45% in test [5]; 3.7% in test [6].

In the case of `O=C(NC(CSC(c1ccccc1)(c1ccccc1)c1ccccc1)C(=O)O)OC(c1ccccc1)c1ccccc1` (centres undefined), the growth inhibition in test [1] is 91.5% (active); in test [2] it was 95.6% (active); in test [3], 96.5% (active); in test [4], 89% (active); in test [5] it was 89.5% (active); in test [6], 96.5% (active).

With `O=C1c2ccccc2C(=O)N1C/C=C/CO`, the growth inhibition in test [1] is 11.5%; in test [2], 8.75%; in test [3], -1.45%; in test [4], 7.6%; in test [5], 0.95%; in test [6] it was 1.15%.

For `CCN(C(=O)c1ccc(C(=O)N(CC)c2cccc(C)c2)cc1)c1cccc(C)c1`, the growth inhibition in test [1] was -24.4%; in test [2], -3.55%; in test [3], -9.85%; in test [4] it was 8.05%; in test [5], 6.15%; in test [6] it was -1.7%.

In the case of `CCCNCCC`, the growth inhibition was 2.1% in test [1]; -5.4% in test [2]; 14.5% in test [3]; -12.4% in test [4]; 4.2% in test [5]; 1.65% in test [6].

With `c1ccc(N=c2sc3ccccc3nc2Nc2ccccc2)cc1`, the growth inhibition in test [1] was 5.65%; in test [2], -37.8%; in test [3], -34.4%; in test [4], -64.8%; in test [5], -23.3%; in test [6] it was -48.9%.

For `CCC(C)(C)c1ccc(C(=O)OC)o1`, the growth inhibition in test [1] is 4.1%; in test [2], 16.2%; in test [3] it was -5.55%; in test [4], -13.3%; in test [5], -7.3%; in test [6], -13.8%.

Consider `O=c1c2ccc(Cl)cc2nc2nc(-c3ccccc3)c3cc(Cl)ccc3n12`, for which the growth inhibition is 57.6% in test [1]; 31.2% in test [2]; 37.4% in test [3]; 22.9% in test [4]; 6.3% in test [5]; 46.5% in test [6].

As for `COc1ccc(C2S/C(=C\c3ccc(OC)cc3OC)C(=O)N2NC(=O)Cc2ccccc2)cc1` (centres undefined), the growth inhibition in test [1] is -4.3%; in test [2], -50.6%; in test [3] it was 2.4%; in test [4], -59.6%; in test [5] it was -14.1%; in test [6], 5.05%.

For the compound `O=[N+]([O-])c1ncccc1O`, the growth inhibition was 12.2% in test [1]; -2.75% in test [2]; -4.5% in test [3]; 9.35% in test [4]; 12% in test [5]; 15.9% in test [6].

On to `C=CCC(O)CCCCC` (centres undefined), for which the growth inhibition is -0.4% in test [1]; -22.8% in test [2]; 15.8% in test [3]; 20.7% in test [4]; -11.3% in test [5]; -23.4% in test [6].

For `COc1ccccc1OC(=O)c1ccc(Cl)cc1`, the growth inhibition was 2.2% in test [1]; -17.6% in test [2]; 18.7% in test [3]; -63.9% in test [4]; 1.35% in test [5]; 0.75% in test [6].

On to `CC(=O)Nc1ccc(S(=O)(=O)O)c(OC(C)=O)c1`, for which the growth inhibition in test [1] is 20.8%; in test [2], -7.2%; in test [3], 9.85%; in test [4], -11.8%; in test [5], 7.35%; in test [6], 19.1%.

As to `C(=N\N(c1ccccc1)c1ccccc1)/C(c1ccccc1)c1ccccc1`, the growth inhibition in test [1] was 2.55%; in test [2], -3.2%; in test [3], 1.9%; in test [4] it was -3.95%; in test [5], 2.2%; in test [6], -4.35%.

Consider `O=C1c2cc3c(cc2CC12Cc1cc4c(cc1C2=O)CCC4)CCCC3` (centres undefined), for which the growth inhibition in test [1] is 6.45%; in test [2], -52.5%; in test [3] it was 1.45%; in test [4], -29.1%; in test [5] it was 0.35%; in test [6] it was -22.5%.

With `O=C1CCCC/C1=C/C=C/c1ccccc1`, the growth inhibition in test [1] was 10.1%; in test [2], 21.8%; in test [3], 23.1%; in test [4], -33.5%; in test [5], -29.9%; in test [6] it was 6.75%.

For the compound `CNC(=O)Nc1c(C)cccc1C`, the growth inhibition was 0.05% in test [1]; 6.1% in test [2]; -0.2% in test [3]; -26.2% in test [4]; 0.05% in test [5]; 4.05% in test [6].

On to `O=S(=O)(Cl)c1ccc(Cl)cc1`, for which the growth inhibition was -4.6% in test [1]; 13.1% in test [2]; 6.8% in test [3]; 1.5% in test [4]; -16.6% in test [5]; -7.25% in test [6].

As to `CCCCN(CCCC)CC(C(=O)Nc1ccc([N+](=O)[O-])cc1[N+](=O)[O-])/C(C)=N\NC(=S)NN` (centres undefined), the growth inhibition was 3.55% in test [1]; -6.8% in test [2]; 44.7% in test [3]; 24.8% in test [4]; 16.2% in test [5]; 24.4% in test [6].

As to `NNc1nc(NCc2ccco2)c2[nH]cnc2n1`, the growth inhibition was -10% in test [1]; -7.95% in test [2]; 1.5% in test [3]; 2.45% in test [4]; 2.5% in test [5]; 12.8% in test [6].

For `CCCCCCCCCCCCCCCCC(C#N)C(=O)O` (centres undefined), the growth inhibition in test [1] is -14.4%; in test [2], 0.95%; in test [3] it was -18.2%; in test [4], -1%; in test [5], -22.8%; in test [6], -18.9%.
